In the library only some 8% were active in any assay of this set; here they are far more common.
HT1080 IDH1KD tx = toxicity to HT-1080 IDH1 knockdown cells (counter line); HT-1080 IDH1 knockdown viability, ATP luminescence, 48 h; Potency, µM (top dose mostly 46.1 µM), for inactives: at the top dose activity, negative = toxicity, hits mostly cytotoxic; 360,000 tested, 2% active;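 note: 0% = DMSO wells and -100% = cell-free medium wells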
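After a 2 h attachment period, IDH1KD HT-1080 cells took pin-transferred compound for 48 h at 37 °C; ATP-based luminescence after 10 min room-temperature reagent incubation reported viability.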
HT1080NT lethal = kills 2HG-producing HT-1080-NT fibrosarcoma cells. HT-1080-NT fibrosarcoma viability, CellTiter-Glo ATP luminescence, 48 h. Potency, µM (highest dose often 46.1 µM), without a hit: at the highest dose activity, negative = less viability, most hits filed as cytotoxic. 360,000 tested, 1.6% active;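 note: NT is the 2HG producing partner of a matched IDH1 knockdown line; 0% = DMSO-treated cells and -100% = media-only wells without cells; nearly all actives have a fitted effect of over 55% in size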
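Toxicity toward the 2HG-producing NT line was scored as %Activity, normalised to DMSO and no-cell wells, from CellTiter-Glo luminescence after 48 hours' treatment.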
MCF10A rereplic = induces DNA re-replication in MCF 10a normal breast cells | MCF 10A DNA re-replication, Hoechst nuclear intensity, 48 h | Potency, µM (titrated, usually from 46.1 µM), without a hit: at the highest dose activity, positive = re-replication, usual class: activators | 350,000 tested, 2.9% active; note: % of control where 0% means no effect; nearly all actives have a fitted effect of over 50% in size
KB-3-1 cytotox = kills parental KB-3-1 adenocarcinoma cells. Potency, µM (series often up to 46.1 µM), usual class: cytotoxic. KB-3-1 viability, CellTiter-Glo ATP luminescence, 72 h. 400,000 tested, 1.4% active; note: % is set by controls: 0 for no effect and ±100 for the full control effect; nearly all actives have a fitted effect of over 60% in size
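Screening of KB-3-1 cells (DMEM, 10% FBS, phenol-red free) ran from lowest to highest compound concentration; after 72 h at 37 °C viability was read luminescently and curves fitted.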
SW480 rerep = induces DNA re-replication in SW480 colon adenocarcinoma cells. SW480 DNA re-replication, Hoechst DNA content imaging, 48 h. Potency, µM (titrated, usually from 46.1 µM), for the others: top-dose re-replication activation, most hits filed as activators. 340,000 tested, 1.8% active; note: % of control where 0% means no effect; nearly all actives have a fitted effect of over 55% in size
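Compounds, transferred as 23 nL by pin tool, were incubated with cells for 48 hr; DNA content per nucleus was then quantified by Hoechst staining and fluorescence plate imaging.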
KB-V1 MDR tox = kills drug-selected multidrug resistant KB-V1 cells | KB-V1 MDR cells viability, CellTiter-Glo, 72 h | Potency, µM (doses to about 46.1 µM), hits mostly cytotoxic | 400,000 tested, 3.4% active; note: % is set by controls: 0 for no effect and ±100 for the full control effect; nearly all actives have a fitted effect of over 60% in size
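KB-V1 MDR subline cells in DMEM (phenol-red free, 10% FBS) exposed to compounds in qHTS concentration series for 72 h at 37 degrees C. Viability read by CellTiter-Glo luminescence; concentration-effect curves fitted after normalization and correction.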
* hit, by the source's call. Calls come from the whole dose curve; as a rule, active = well fitted curve in the direction sought with a large enough effect; inconclusive = small, poorly fitted or top-dose-only effect, or another doubt; inactive = no such curve, though single readings can be large; an effect the other way counts as inactive or inconclusive. Potency is the fitted concentration of half-maximal effect.

How did COc1ccc(-c2sc3ccc(N4CCOCC4)cc3c2C#CCCO)cc1 do in these assays?
HT1080 IDH1KD tx: 23.1µM*; HT1080NT lethal: 23.1µM*; MCF10A rereplic: inconclusive; KB-3-1 cytotox: inconclusive; SW480 rerep: 12.2%; KB-V1 MDR tox: inconclusive

How did CC(=O)c1cccc(-c2ccnc3c2CC(C(=O)Nc2ccccc2)O3)c1 (centres undefined) do in these assays?
HT1080 IDH1KD tx: 1.6%; HT1080NT lethal: -14.9%; KB-3-1 cytotox: inactive; KB-V1 MDR tox: 20.6µM*

Results for COCCCNC(=O)c1sc2ncn(CC(=O)Nc3ccc(C)c(Cl)c3)c(=O)c2c1C ?
HT1080 IDH1KD tx: -21.7%; HT1080NT lethal: -3.9%; MCF10A rereplic: -27.0%; KB-3-1 cytotox: inactive; SW480 rerep: 2.7%; KB-V1 MDR tox: inactive

What do the screens show for `O=C(Nc1ccc(-c2nc3ncccc3o2)cc1)c1ccc([N+](=O)[O-])o1`?
HT1080 IDH1KD tx: inconclusive; HT1080NT lethal: inconclusive; MCF10A rereplic: 2.91µM*; KB-3-1 cytotox: inconclusive; SW480 rerep: 2.31µM*; KB-V1 MDR tox: inactive

How did O=C(CSc1nnc(Cn2c(=O)sc3ccccc32)n1CCc1ccccc1)N1CCOCC1 do in these assays?
HT1080 IDH1KD tx: -0.6%; HT1080NT lethal: 21.6%; MCF10A rereplic: 15.2%; KB-3-1 cytotox: inactive; SW480 rerep: 1.3%; KB-V1 MDR tox: 18.4µM*

Results for CCCN1CNc2c(c(=O)[nH]c(=S)n2CCc2c(OC)cccc2OC)C1 ?
HT1080 IDH1KD tx: 16.4%; HT1080NT lethal: 2.9%

How did COc1ccc(-c2cn(-c3ccc(OC)cc3)c3[n+]2-c2ccccc2CC3)cc1 do in these assays?
HT1080 IDH1KD tx: inconclusive; HT1080NT lethal: 25.9µM*; MCF10A rereplic: 0.2%; KB-3-1 cytotox: 3.66µM*; SW480 rerep: -2.8%; KB-V1 MDR tox: inactive

Results for COc1cc(C(=O)N2CC(=O)Nc3ccc(C)cc3C2c2ccc(F)cc2)cc(OC)c1OC (centres undefined) ?
KB-3-1 cytotox: inactive; KB-V1 MDR tox: inactive

How did O=C(c1cccc(S(=O)(=O)N2CCOCC2)c1)N1CCN(c2ccccc2)CC1 do in these assays?
HT1080 IDH1KD tx: 11.2%; HT1080NT lethal: 5.6%; MCF10A rereplic: -1.1%; KB-3-1 cytotox: inactive; SW480 rerep: -4.5%; KB-V1 MDR tox: 18.4µM*

What do the screens show for `Cc1ccc2c(Br)cc(Br)c(O)c2n1`?
MCF10A rereplic: 18.8µM*; SW480 rerep: -1.6%

How did Cc1nn(-c2ccccc2)c2sc(C(=O)Nc3cccc(Cl)c3)cc12 do in these assays?
KB-3-1 cytotox: inactive; KB-V1 MDR tox: inconclusive

How did NC(=O)C(OC(=O)CNC(=O)C1CCCCC1)c1ccccc1 (centres undefined) do in these assays?
KB-3-1 cytotox: inconclusive; KB-V1 MDR tox: inactive

How did COc1ccc(S(=O)(=O)c2cnc(SCC(=O)Nc3cc(F)ccc3C)[nH]c2=O)cc1Cl do in these assays?
KB-3-1 cytotox: inactive; KB-V1 MDR tox: inactive

Results for C[n+]1cc(-c2ccccc2)n2c1CCCCC2 ?
HT1080 IDH1KD tx: 4.3%; HT1080NT lethal: -2.6%; MCF10A rereplic: 12.8%; KB-3-1 cytotox: inconclusive; SW480 rerep: 0.0%; KB-V1 MDR tox: inactive

How did CCC1(C)Cc2c(sc3nc(SC)n(-c4ccc(C)cc4)c(=O)c23)CO1 (centres undefined) do in these assays?
KB-3-1 cytotox: inactive; KB-V1 MDR tox: inactive

How did O=C(CSc1nnc(Cn2nnc3ccccc32)o1)Nc1ccc(Cl)cc1 do in these assays?
HT1080 IDH1KD tx: 12.8%; HT1080NT lethal: 5.6%; MCF10A rereplic: -2.4%; KB-3-1 cytotox: inactive; SW480 rerep: -0.3%; KB-V1 MDR tox: inactive

Results for COc1ccc(S(=O)(=O)Nc2ccc3c(c2)CCCN3S(=O)(=O)c2ccc(C)cc2)cc1F ?
KB-3-1 cytotox: inactive; KB-V1 MDR tox: inactive

What do the screens show for `CC(C)(C)OC(=O)N1CCC(c2c(C(=O)NCc3ccco3)cnn2-c2ccccc2)CC1`?
KB-3-1 cytotox: inactive; KB-V1 MDR tox: inactive
